# Results published in PubChem BioAssay (EPA / NIEHS).
# The source made the active and inactive calls. The calls were made as follows: active = hit-call score of the fitted dose curve at least 0.9, where 1 is the maximum; inactive = score below 0.9.
# Assay: CCTE_Harrill_HTTr_Apoptosis_PRF_DMEM_12hr: (Pilot) CCTE's 12-hour Apoptosis Assessment for the High-Throughput Transcriptomics (HTTr) Platform, in MCF-7 cells cultured in phenol red-free DMEM + 10% charcoal-stripped fetal bovine serum, Harrill Lab (AID 2283985)
# Source text: This is a cell-based assay that evaluates apoptosis using high content imaging to evaluate activation of caspase-3/7 using the CellEvent Caspase 3/7 Green detection reagent in 384-well format.One of seven assay components measured from the CCTE_Harrill_HTTr_Apoptosis assay. This was part of a pilot experiment. This is a cell-based assay that evaluates apoptosis in MCF-7 cells cultured in phenol red-free DMEM + 10% charcoal-stripped fetal bovine serum. High content imaging is used to evaluate activation of caspase-3/7 using the CellEvent Caspase 3/7 Green detection reagent. Measurements are taken at 12 hours after chemical dosing in 384-well format.The assay component endpoint CCTE_Harrill_HTTr_Apoptosis_PRF_DMEM_12hr was analyzed with bidirectional fitting relation to DMSO as the negative control and baseline of activity. Using a type of viability reporter, gain-of-signal activity can be used to evaluate activation of caspase-3/7 using the CellEvent Caspase 3/7 Green detection reagent to understand changes in apoptosis. To generalize the intended target to other relatable targets, this assay endpoint is annotated to cell cycle, where the subfamily is apoptosis.
# Chemicals were tested in MCF7 cells in an eight point dilution series with a twelve hour exposure duration.
Compound,outcome,AC50
CC(C)OC(=O)C(C)(C)Oc1ccc(C(=O)c2ccc(Cl)cc2)cc1,inactive,
S=C([S-])NCCNC(=S)[S-].[Mn+2],inactive,
CC[C@H](C)C(=O)O[C@H]1C[C@@H](C)C=C2C=C[C@H](C)[C@H](CC[C@@H]3C[C@@H](O)CC(=O)O3)[C@H]21,inactive,
CCC(=C(c1ccc(O)cc1)c1ccc(OCCN(C)C)cc1)c1ccccc1,,80.6 µM (active)
CCC(C)(C)C(=O)O[C@H]1C[C@@H](C)C=C2C=C[C@H](C)[C@H](CC[C@@H]3C[C@@H](O)CC(=O)O3)[C@H]21,inactive,
CC(C)C(=O)Nc1ccc([N+](=O)[O-])c(C(F)(F)F)c1,inactive,
N[C@@H](Cc1cc(I)c(Oc2ccc(O)c(I)c2)c(I)c1)C(=O)O,inactive,
Cc1c(C)c2c(c(C)c1O)CCC(C)(COc1ccc(CC3SC(=O)NC3=O)cc1)O2 (stereo unspecified),inactive,
CC1(C)NC(=O)N(c2ccc([N+](=O)[O-])c(C(F)(F)F)c2)C1=O,inactive,
CCCCc1oc2ccccc2c1C(=O)c1cc(I)c(OCCN(CC)CC)c(I)c1,inactive,
CC(C)CCCCCCc1ccc(O)cc1,,61.8 µM (active)
C[C@]12CC[C@@H]3c4ccc(O)cc4C[C@@H](CCCCCCCCCS(=O)CCCC(F)(F)C(F)(F)F)[C@H]3[C@@H]1CC[C@@H]2O (stereo partly specified),inactive,
CCN(CC)CCOc1ccc(C(=C(Cl)c2ccccc2)c2ccccc2)cc1,,81.6 µM (active)
Cc1nn(C)c(Oc2ccccc2)c1C=NOCc1ccc(C(=O)OC(C)(C)C)cc1,inactive,
O=C(O)Cc1cc(I)c(Oc2cc(I)c(O)c(I)c2)c(I)c1,inactive,
C=CCOC(Cn1ccnc1)c1ccc(Cl)cc1Cl (stereo unspecified),inactive,
CC(=O)O[C@]1(C(C)=O)CC[C@H]2[C@@H]3C=C(Cl)C4=CC(=O)[C@@H]5C[C@@H]5[C@]4(C)[C@H]3CC[C@@]21C,inactive,
CC(C)(c1ccc(O)cc1)c1ccc(O)cc1,inactive,
Cc1oc(-c2ccccc2)nc1CCOc1ccc(C[C@H](Nc2ccccc2C(=O)c2ccccc2)C(=O)O)cc1,inactive,
Nc1nc(Cl)nc2c1ncn2[C@H]1C[C@H](O)[C@@H](CO)O1,inactive,
CCOC(=O)C(C)(C)Oc1ccc(Cl)cc1,inactive,
